An excerpt weighted towards active compounds, which were near 14% of everything screened.
Pf growth 48h: inhibits P. falciparum growth in the first generation, 48 h; actives 5.9% (n = 310,000); AID 504832; Potency, µM (top dose mostly 28.7 µM), inactives show at the top dose activity change, negative = inhibition, actives largely listed as inhibitors; P. falciparum luciferase growth in erythrocytes, 48 h; note: potency is the fitted concentration of half-maximal effect
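Luminescence readout; reporter = integrated firefly luciferase in P. falciparum. RBC culture at 2% hematocrit, 0.1% parasitemia final, 37 C/5% CO2; decreased signal taken as growth inhibition.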
FBPA Giardia inh: blocks Giardia fructose-bisphosphate aldolase activity | A8B2U2 | purified Giardia FBPA | Potency, µM (highest dose often 59.6 µM), for inactives: at the top dose activity, negative = inhibition, actives largely listed as inhibitors | actives 0.71% (n = 290,000); note: potency is the fitted concentration of half-maximal effect; nearly all actives have a fitted effect of over 55% in size
Target sequence (A8B2U2 whole entry, looked up): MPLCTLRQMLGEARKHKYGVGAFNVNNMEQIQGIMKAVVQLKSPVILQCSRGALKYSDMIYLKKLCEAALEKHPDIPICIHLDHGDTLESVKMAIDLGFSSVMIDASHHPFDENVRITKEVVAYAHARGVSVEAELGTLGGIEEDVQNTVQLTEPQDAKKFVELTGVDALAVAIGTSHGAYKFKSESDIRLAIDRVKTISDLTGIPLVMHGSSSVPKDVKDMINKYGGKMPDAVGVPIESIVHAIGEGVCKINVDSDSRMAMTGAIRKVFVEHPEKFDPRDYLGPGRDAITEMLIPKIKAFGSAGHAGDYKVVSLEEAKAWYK
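40 nM FBPA preincubated 10 min at RT with compound (up to 57.5 uM final), then substrate plus GAPDH/TPI/NAD/arsenate coupling and diaphorase/resazurin added. Fluorescence read after 20 min at RT, 525/598 nm.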
Sm TGR block: blocks Schistosoma mansoni thioredoxin glutathione reductase; Q962Y6; purified TGR, DTNB reduction, TNB absorbance 405 nm; Potency, µM (titrated, usually from 114 µM), for the others: at the highest dose activity change, negative = inhibition, actives largely listed as inhibitors; actives 3% (n = 360,000); AID 485364; note: potency is the fitted concentration of half-maximal effect; nearly all actives have a fitted effect of over 60% in size
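Kinetic colorimetric format: TGR-catalysed, NADPH-driven DTNB reduction monitored via TNB absorbance. Enzyme dispensed at 20 nM; compound exposure 15 min at room temperature before reaction start.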
HCMV antiviral: human cytomegalovirus inhibition; HFF cells, HCMV-luciferase reporter, 72 h; active compounds read low; actives 4.5% (n = 410,000); activity change, negative = inhibition, % at 57.5 µM; AID 1259415; in the data active = activity change below about -60%; inconclusive = no clear call, values can overlap the other calls; inactive = above about -39%
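Inhibition of viral replication was scored as loss of reporter luminescence in HFFs infected with HCMV-luciferase (MOI 1 PFU/cell) for 72 h; compounds tested at 2 doses, normalized to buffer and Salinomycin controls.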
Pf growth 96h: inhibits malaria parasite growth, 96 h; P. falciparum luciferase reporter growth, 96 h; Potency, µM (series often up to 28.7 µM), inactives show at the highest dose activity change, negative = inhibition, actives largely listed as inhibitors; actives 6.9% (n = 320,000); AID 504834; note: potency is the fitted concentration of half-maximal effect
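Luminescence readout: decreased luciferase signal marks inhibited growth of reporter-expressing P. falciparum in infected red cells (2% hematocrit, 0.05% parasitemia final), exposed to compound two generations (96 h, 37 C, 5% CO2).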
* hit, by the source's call; ? = inconclusive; / = not tested or not shown; [ ] = dose if it differs, or a comment. Unless noted, calls come from the whole dose curve; as a rule, active = well fitted curve in the direction sought with a large enough effect; inconclusive = small, poorly fitted or top-dose-only effect, or another doubt; inactive = no such curve, though single readings can be large; an effect the other way counts as inactive or inconclusive. % is set by controls: 0 for no effect and ±100 for the full control effect.

SMILES	Pf growth 48h	FBPA Giardia inh	Sm TGR block	HCMV antiviral	Pf growth 96h
Cc1ccc2c(c1)C(c1ccc(F)cc1)N(C(=O)COc1ccc(Cl)cc1Cl)CC(=O)N2 (centres undefined)	/	/	13%	-60*	/
CCOc1ccccc1CN1CCc2nc(N3CCN(C)CC3)ncc2C1	/	/	1%	-6	/
COc1ccc(CCNC(=O)C/C(C)=N/NC(=O)c2cnccn2)cc1	3%	10%	-15%	-12	1%
c1coc(-c2nc3c4ccccc4ccn3c2Cc2ccsc2)c1	/	/	/	58	/
CCOC(=O)C1CN(S(=O)(=O)c2ccc(C)cc2)CCN1S(=O)(=O)c1ccc(C)cc1 (centres undefined)	?	-2%	5%	0	15µM*
CCN(c1ccccc1)S(=O)(=O)c1ccc(NC(=O)c2nc(S(C)(=O)=O)ncc2Cl)cc1	7%	/	0.4µM*	-100*	?
S=C(Nc1ccc2nc(-c3ccccn3)c(-c3ccccn3)nc2c1)N1CCCCC1	-16%	1%	-1%	/	?
CC1CCCCC1NC(=O)COC(=O)c1c2c(nc3ccccc13)/C(=C/c1ccco1)CC2 (centres undefined)	-45%	-15%	14µM*	-33	15µM*
O=C(Nc1ccccn1)c1cc(-c2cccnc2)nc2ccc(Br)cc12	3.7µM*	0%	-18%	16	3%
CCOc1ccc(N=C(NN)c2ccc3ccccc3n2)cc1	85%	?	2%	-69*	-3%
CCc1cc2c(c(CC)n1)CCC(=O)N2Cc1ccc(-c2ccccc2-c2nn[nH]n2)cc1	/	3%	/	/	/
CC(=O)OCC(NC(=O)C(CCCCNC(=O)OCc1ccccc1)NC(=O)OC(C)(C)C)C1OC(n2cc(C)c(=O)[nH]c2=O)C(OC(C)=O)C1OC(C)=O (centres undefined)	/	0%	/	/	/
Cc1cccc(C(=O)NC2CCN(S(=O)(=O)c3ccccc3F)CC2)c1	?	8%	8%	-21	-11%
CCN(CC)c1ccc(/C=N/N2C(=O)c3ccccc3C2=O)cc1	2%	2%	6%	?	-2%
CC1CCn2c(nc3cc(C(=O)NCc4ccccc4)ccc32)C1 (centres undefined)	/	/	3%	-7	/
Cn1nnnc1SCCCNCc1cc(Cl)ccc1OCc1ccccc1F	/	/	2%	?	/
Cc1ccc(S(=O)(=O)N2C[C@H]3C(=O)C[C@@H](c4ccccc4C)N(S(=O)(=O)c4ccc(C)cc4)[C@H]3C[C@H]2c2ccccc2)cc1	/	/	/	-36	/
S=C(NCc1ccccc1)Nc1cccc(Cl)c1	2%	-7%	?	-84*	27%
Cc1ccc(S(=O)(=O)c2nnn3c2nc(NCCCN2CCCC2=O)c2ccccc23)cc1C	?	2%	-1%	34	?
CCc1cc(S(=O)(=O)N2CCN(C(=O)c3ccco3)CC2)ccc1OC	-22%	12%	-4%	-16	-14%
COc1ccccc1C(CC(=O)c1ccccc1)CC(=O)c1ccccc1	?	-5%	-5%	-77*	8%
COc1cc(/C=C2\C(=O)NC(=O)N(c3ccccc3)C2=O)c([N+](=O)[O-])cc1OC	17%	?	1.6µM*	48	33%
CCCC/C=C/C(NC(=O)CCc1ccccc1)c1ccccc1 (centres undefined)	?	-1%	-11%	-26	8.3µM*
CC1=NN(C(N)=S)C(=O)C1N=Nc1ccc(Cl)cc1 (centres undefined)	?	18%	-15%	57	?
Cc1ccc(/C=C/C(=O)NC2CCCCCCC2)o1	69%	-17%	2.5µM*	-36	4%
SMILES	Pf growth 48h	FBPA Giardia inh	Sm TGR block	HCMV antiviral	Pf growth 96h
COc1ccc(CSCC(=O)N/N=C/c2ccc(OCC(=O)N3CCCCC3)cc2)cc1	-10%	3%	-17%	-16	/
CCC[C@H]1C[C@H](C(=O)N[C@H]([C@@H]2O[C@H](SC)[C@@H](O)[C@H](O)[C@@H]2O)[C@H](C)O)N(C)C1	/	-5%[21.7 µM]	/	/	/
COc1cc(CCC(=O)NCc2ccc3c(c2)OCO3)cc(OC)c1OC	4%	4%	10%	-17	1%
COc1cccc([C@@H]2Oc3ccc(OC)cc3/C(=N/OC[C@@H](C)[C@H](OCc3ccccc3)C(C)C)[C@@H]2O)c1	/	-1%[12.9 µM]	/	/	/
CC(=O)c1c(C)[nH]c(-c2ccccc2)nc1=S	?	?	12%	35	-29%
COc1ccc(C(CNc2ccc(S(C)(=O)=O)cc2[N+](=O)[O-])N(C)C)cc1OC (centres undefined)	-15%	-3%	-28%	-29	-10%
C[C@@]12C(=O)Nc3ccc(F)cc3C(=O)N1[C@H]1c3cc(Br)ccc3OC[C@@H]1[C@@H]2c1ccccc1	/	/	/	-70*	/
COc1cccc(NC(=O)CSc2nc3cc(OC)c(OC)cc3c3nc(-c4ccccc4)nn23)c1	/	/	38%	2	/
CCO[C@H]1OC(C(=O)N2CCN(C)CC2)=C[C@@H](c2ccc3c(c2)OCO3)[C@@H]1CCCO	8%	2%	-9%	?	?
CSC1=NC(C(Cl)(Cl)Cl)N=C(c2ccc(C)cc2)N1 (centres undefined)	12µM*	-19%	-15%	-71*	?
COc1ccccc1Nc1nc(-c2sc(NC(=O)C(C)(C)C)nc2C)cs1	?	-6%	1%	-88*	12µM*
CCC(=O)Oc1ccc(C(=O)Nc2ccc3c(c2)C(=O)N(C2CCCCC2)C3=O)cc1	/	-2%	-12%	-39	10µM*
c1ccc(CNc2ncncc2-c2ccoc2)cc1	/	-8%	/	/	/
O=C(Nc1ccccc1)c1c2c(nc3ccccc13)CCCC2	-7%	5%	16%	0	?
C=CC[n+]1ccn(-c2nc3ccccc3nc2[N-]S(=O)(=O)c2cccs2)c1	4%	0%	-20%	17	5%
Cc1cc(N2CCCCC2)nc(NCc2ccccc2)n1	3.3µM*	8%	-5%	-64*	2.9µM*
Cc1cccc(N(Cc2cc3ccccc3[nH]c2=O)S(=O)(=O)c2ccccc2)c1	15µM*	-5%	6%	?	10µM*
O=C(Nc1ccccc1C(=O)NC(Cc1ccccc1)C(=O)NC1CCCCC1)c1ccccc1 (centres undefined)	10µM*	1%	0%	?	?
CC(C)Sc1nc2c(c(=O)[nH]c(=O)n2C)n1Cc1ccc(Cl)cc1	?	-3%	-27%	8	13µM*
Cc1ccccc1OCc1nnc(SCc2cc(=O)c3cc(F)ccc3[nH]2)n1C	/	/	5%	-62*	/
O=C(C[n+]1cccc(Br)c1)c1ccc(-c2ccccc2)cc1	1%	-8%	-17%	-74*	24%
COc1ccc(C2(C)NC(=O)N(CC(=O)NCC(=O)Nc3ccc(F)c(F)c3F)C2=O)cc1OC (centres undefined)	/	/	/	-9	/
Cc1ccc(S(=O)(=O)N2CCCC2C(=O)OCc2ccco2)cc1 (centres undefined)	7%	2%	4.5µM*	/	16%

Bioassay records deposited in PubChem by National Center for Advancing Translational Sciences (NCATS).
